Here are results for 15 compounds from PubChem BioAssay (Tox21).

Test [1] in a line: qHTS assay to identify small molecule antagonists of the thyroid receptor (TR) signaling pathway (AID 743065). Also: series mostly up to about 70 µM; nearly all actives have a fitted effect of over 55% in size. The method in brief: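 GH3.TRE-Luc rat pituitary cells carrying two TR response elements driving luciferase were plated for 4 h, given compound plus 1 nM T3 (final), and incubated 23.5 h at 37 C. ONE-Glo luminescence measured reporter inhibition; CellTiter-Fluor fluorescence tracked cytotoxicity.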

The subject of test [2] is thyroid hormone receptor (rat, GH3 cells). Nature of the test: qHTS assay to identify small molecule agonists of the thyroid receptor (TR) signaling pathway (AID 743066; calls by dose curve).
Test [3] has as its target Estrogen receptor (Homo sapiens) (UniProt P03372). As to the kind of experiment: qHTS assay to identify small molecule antagonists of the estrogen receptor alpha (ER-alpha) signaling pathway (AID 743069; active = well fitted curve in the direction sought with a large enough effect in the signal ratio in the repeat runs, not every such curve was filed as active; the % refers to the signal ratio). Summed up: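 HEK293 cells stably carrying an ER-alpha-UAS-bla beta-lactamase reporter were pre-cultured overnight in 2% charcoal-stripped FBS medium. Test compounds in DMSO were added together with 17beta-estradiol for 18 hr at 37C. Read-out was fluorescence after 2 hr with LiveBLAzer B/G FRET substrate at room temperature.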

Test [4] is described as follows: qHTS assay to identify small molecule antagonists of the estrogen receptor alpha (ER-alpha) signaling pathway - cell viability counter screen (AID 743074; calls by dose curve; also: nearly all actives have a fitted effect of over 45% in size).
Test [5] deals with Estrogen receptor (Homo sapiens) (UniProt P03372). As to the kind of experiment: qHTS assay to identify small molecule agonists of the estrogen receptor alpha (ER-alpha) signaling pathway (AID 743075; calls by dose curve).
For test [6] the target is unchanged. Nature of the test: qHTS assay to identify small molecule agonists of the estrogen receptor alpha (ER-alpha) signaling pathway using the BG1 cell line (AID 743079). Also: nearly all actives have a fitted effect of over 20% in size.
The nature of test [7]: qHTS assay to identify small molecule antagonists of the estrogen receptor alpha (ER-alpha) signaling pathway using the BG1 cell line (AID 743080; calls by dose curve;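 also: BG1 cells stimulated with 17beta-estradiol alongside compound; series mostly up to about 70 µM; nearly all actives have a fitted effect of over 25% in size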). The method in brief:
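Quantitative HTS on the Tox21 10K library: BG1 cells with endogenous ER-alpha and ERE-luciferase reporter, 17beta-estradiol stimulation, 21.5 h compound exposure, luminescence endpoint with parallel fluorescence cytotoxicity counter-read.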

Test [8] is described as follows: qHTS assay to identify small molecule antagonists of the estrogen receptor alpha (ER-alpha) signaling pathway using the BG1 cell line - cell viability counter screen (AID 743081).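 Also: compound given together with 17beta-estradiol as the ER stimulus; series mostly up to about 70 µM; nearly all actives have a fitted effect of over 45% in size.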
Test [9] addresses Aromatase (Homo sapiens) (UniProt P11511). As to the kind of experiment: qHTS assay to identify aromatase inhibitors (AID 743083). Also: series mostly up to about 70 µM; nearly all actives have a fitted effect of over 55% in size.
A short description of test [10]: qHTS assay to identify aromatase inhibitors - cell viability counter screen (AID 743084).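 Also: cells stimulated with testosterone during compound exposure; nearly all actives have a fitted effect of over 55% in size.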
For test [11], the target named is Aryl hydrocarbon receptor (Homo sapiens) (UniProt P35869). As to the kind of experiment: qHTS assay to identify small molecule that activate the aryl hydrocarbon receptor (AhR) signaling pathway (AID 743085).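 Also: HG2L7.5c1 human HepG2 liver cells with stably integrated DRE-driven firefly reporter; series mostly up to about 70 µM; nearly all actives have a fitted effect of over 15% in size.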 Summed up: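 Compounds were tested in HepG2 hepatocellular carcinoma cells harbouring a stably integrated luciferase gene under control of 20 DREs. Increased reporter signal after 24 h treatment at 37C was taken as AhR activation.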

Test [12] deals with Peroxisome proliferator-activated receptor gamma (Homo sapiens) (UniProt P37231). Nature of the test: qHTS assay to identify small molecule agonists of the peroxisome proliferator-activated receptor gamma (PPARg) signaling pathway (AID 743094; active = well fitted activation curve with a large enough effect in the signal ratio in the repeat runs, not every such curve was filed as active; the % refers to the signal ratio). The method in brief: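 GeneBLAzer PPARg UAS-bla HEK293H cells were plated, rested 5 h, then exposed to compounds for 17 h at 37C. Beta-lactamase activity was read by LiveBLAzer B/G FRET substrate fluorescence after 1 h at room temperature.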

Test [13] can be described thus: qHTS assay to identify small molecule antagonists of the peroxisome proliferator-activated receptor gamma (PPARg) signaling pathway - cell viability counter screen (AID 743194). Also: nearly all actives have a fitted effect of over 55% in size. The method in brief: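 PPARg-UAS-bla HEK293H cells were plated, rested 5 h at 37 C, then treated with compounds plus rosiglitazone (50 nM final) for 17 h at 37 C; viability was then read by CellTiter-Glo luminescence after 30 min at room temperature.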

A short description of test [14]: qHTS assay for small molecule agonists of the antioxidant response element (ARE) signaling pathway (AID 743202; active = well fitted activation curve with a large enough effect in the signal ratio in the repeat runs, not every such curve was filed as active; the % refers to the signal ratio). Summed up: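 Read-out: LiveBLAzer B/G FRET substrate fluorescence after 2 h at room temperature, following 16 h compound treatment at 37 C of HepG2 cells carrying an ARE-driven beta-lactamase reporter.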
Test [15] in a line: qHTS assay for small molecule agonists of the antioxidant response element (ARE) signaling pathway - cell viability counter screen (AID 743203; calls by dose curve; also: nearly all actives have a fitted effect of over 55% in size). Summed up:
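ARE-bla HepG2 cells were plated, rested 5 h at 37C/5% CO2, then exposed to compounds in DMSO for 16 h. Viability was read as CellTiter-Glo luminescence after 30 min at room temperature, in the same wells as the ARE screen.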

Test [16] can be described thus: qHTS assay for small molecule activators of the heat shock response signaling pathway - cell viability counter screen (AID 743209). Also: nearly all actives have a fitted effect of over 50% in size. Also: potency is read from the fitted curve at half-maximal effect. Summed up:
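HSE-bla HeLa cells plated overnight, then exposed to Tox21 compounds (23 nL in DMSO) for 5 h at 37 C. After the bla reporter read, CellTiter-Glo was added in the same wells and luminescence read after 30 min at room temperature.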

A short description of test [17]: qHTS assay for small molecule activators of the heat shock response signaling pathway (AID 743210; active = well fitted activation curve with a large enough effect in the signal ratio in the repeat runs, with a control signal flat, not every such curve was filed as active; the % refers to the signal ratio; also: series mostly up to about 63 µM). Summed up:
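HSE-bla HeLa cells (beta-lactamase reporter under heat shock response elements) were exposed to compounds for 5 h at 37 C, then loaded with LiveBLAzer B/G FRET substrate for 2.5 h at room temperature before fluorescence reading.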

Test [18] can be described thus: qHTS assay to identify small molecule that activate the aryl hydrocarbon receptor (AhR) signaling pathway - cell viability counter screen (AID 743086).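 Also: HepG2 liver cells carrying the AhR DRE luciferase reporter; series mostly up to about 70 µM; nearly all actives have a fitted effect of over 45% in size.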 The method in brief: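 HepG2-AhR-luc (HG2L7.5c1) cells, 4000/well, were preincubated 5 h at 37C, exposed to compound in qHTS format for 24 hr at 37C, then given CellTiter-Fluor for 30 min; viability was read as fluorescence in the reporter wells.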

The target of test [19] is Peroxisome proliferator-activated receptor gamma (Homo sapiens) (UniProt P37231). Nature of the test: qHTS assay to identify small molecule antagonists of the peroxisome proliferator-activated receptor gamma (PPARg) signaling pathway (AID 743191; calls by dose curve; also: series mostly up to about 63 µM; nearly all actives have a fitted effect of over 30% in size). The method in brief:
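GeneBLAzer PPARg UAS-bla HEK293H cells carrying a UAS-driven beta-lactamase reporter were plated at 3000 cells/well, preincubated 5 h at 37C, then given compound for 17 h at 37C; LiveBLAzer B/G FRET substrate was read after 1 h at room temperature.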

The nature of test [20]: qHTS assay to identify small molecule agonists of the peroxisome proliferator-activated receptor delta (PPARd) signaling pathway - cell viability counter screen (AID 743211). Also: nearly all actives have a fitted effect of over 55% in size. The method in brief:
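Counter screen for cytotoxicity run in parallel with the PPARd reporter screen. Beta-lactamase reporter HEK293H cells exposed to compounds 17 h; ATP-based CellTiter-Glo luminescence quantified viability.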

Molecules are shown by their SMILES. Records with an inconclusive call do not appear. Active and inactive are the calls of the source. Unless noted, calls follow the shape of the dose curve; as a rule, active = well fitted curve in the direction sought with a large enough effect in the repeat runs; inconclusive = weak or mixed curves; inactive = no such curve, though single readings can be large; an effect the other way counts as inactive or inconclusive. Non-standard residues stand in square brackets, D forms with d. Residues, ends and D or L forms follow the SMILES beside them. *: point of attachment. Sta = CC(C)C[C@H](N)[C@@H](O)CC(=O)O; Isovaleryl = CC(C)CC(=O)*

Chain of Estrogen receptor (Homo sapiens) (P03372 whole entry, looked up): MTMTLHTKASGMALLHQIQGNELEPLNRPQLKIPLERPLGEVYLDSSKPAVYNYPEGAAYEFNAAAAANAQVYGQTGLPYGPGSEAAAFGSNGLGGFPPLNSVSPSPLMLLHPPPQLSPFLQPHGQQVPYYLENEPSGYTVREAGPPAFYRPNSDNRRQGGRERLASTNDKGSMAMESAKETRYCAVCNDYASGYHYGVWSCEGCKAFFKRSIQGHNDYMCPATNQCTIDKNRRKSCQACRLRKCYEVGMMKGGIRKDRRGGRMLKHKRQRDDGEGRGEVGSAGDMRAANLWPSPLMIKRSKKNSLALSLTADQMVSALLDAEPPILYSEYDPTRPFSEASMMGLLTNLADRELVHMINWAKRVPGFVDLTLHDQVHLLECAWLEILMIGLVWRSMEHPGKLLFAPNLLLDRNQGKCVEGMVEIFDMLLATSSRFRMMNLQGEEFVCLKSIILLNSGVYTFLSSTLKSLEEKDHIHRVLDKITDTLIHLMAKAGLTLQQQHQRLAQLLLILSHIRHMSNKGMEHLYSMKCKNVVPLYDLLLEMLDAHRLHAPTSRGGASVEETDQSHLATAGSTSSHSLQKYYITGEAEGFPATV
Chain of Peroxisome proliferator-activated receptor gamma (Homo sapiens) (P37231 whole entry, looked up): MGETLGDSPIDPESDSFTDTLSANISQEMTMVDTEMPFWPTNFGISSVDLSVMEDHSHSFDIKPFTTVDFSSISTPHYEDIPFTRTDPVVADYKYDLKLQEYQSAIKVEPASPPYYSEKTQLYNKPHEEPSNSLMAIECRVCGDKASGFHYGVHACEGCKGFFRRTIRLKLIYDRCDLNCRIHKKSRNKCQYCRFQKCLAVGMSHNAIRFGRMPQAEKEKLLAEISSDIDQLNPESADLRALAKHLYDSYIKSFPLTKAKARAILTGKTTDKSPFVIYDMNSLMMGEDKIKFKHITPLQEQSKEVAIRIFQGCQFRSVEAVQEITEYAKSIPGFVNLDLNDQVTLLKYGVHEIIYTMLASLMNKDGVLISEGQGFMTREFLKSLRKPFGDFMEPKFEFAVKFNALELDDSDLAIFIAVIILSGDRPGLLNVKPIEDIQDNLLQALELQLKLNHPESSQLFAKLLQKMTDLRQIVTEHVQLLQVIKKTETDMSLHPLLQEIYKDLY
Chain of Aryl hydrocarbon receptor (Homo sapiens) (P35869 whole entry, looked up): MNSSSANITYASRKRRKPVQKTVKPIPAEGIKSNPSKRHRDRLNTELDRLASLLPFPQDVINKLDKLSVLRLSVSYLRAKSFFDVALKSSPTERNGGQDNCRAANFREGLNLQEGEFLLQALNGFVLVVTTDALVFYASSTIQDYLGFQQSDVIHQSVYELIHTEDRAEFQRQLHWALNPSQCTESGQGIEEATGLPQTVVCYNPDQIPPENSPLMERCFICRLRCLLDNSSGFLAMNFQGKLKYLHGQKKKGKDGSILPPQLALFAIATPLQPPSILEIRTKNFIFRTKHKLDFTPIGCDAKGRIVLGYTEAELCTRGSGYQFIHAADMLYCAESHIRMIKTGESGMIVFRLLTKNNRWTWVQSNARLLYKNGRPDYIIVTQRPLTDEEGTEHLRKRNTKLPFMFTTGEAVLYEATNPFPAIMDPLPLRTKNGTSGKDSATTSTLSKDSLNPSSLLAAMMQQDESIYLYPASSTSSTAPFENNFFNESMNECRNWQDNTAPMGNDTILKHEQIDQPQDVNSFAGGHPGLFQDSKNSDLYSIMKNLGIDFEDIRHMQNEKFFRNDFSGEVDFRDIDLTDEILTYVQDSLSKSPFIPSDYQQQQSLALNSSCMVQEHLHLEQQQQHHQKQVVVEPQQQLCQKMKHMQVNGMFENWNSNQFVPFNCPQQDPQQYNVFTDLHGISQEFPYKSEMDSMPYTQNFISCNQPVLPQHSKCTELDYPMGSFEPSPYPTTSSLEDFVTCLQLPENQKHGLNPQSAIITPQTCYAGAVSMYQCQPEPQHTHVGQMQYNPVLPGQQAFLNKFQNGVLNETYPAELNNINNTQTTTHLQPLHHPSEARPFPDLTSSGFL
Chain of Aromatase (Homo sapiens) (P11511 whole entry, looked up): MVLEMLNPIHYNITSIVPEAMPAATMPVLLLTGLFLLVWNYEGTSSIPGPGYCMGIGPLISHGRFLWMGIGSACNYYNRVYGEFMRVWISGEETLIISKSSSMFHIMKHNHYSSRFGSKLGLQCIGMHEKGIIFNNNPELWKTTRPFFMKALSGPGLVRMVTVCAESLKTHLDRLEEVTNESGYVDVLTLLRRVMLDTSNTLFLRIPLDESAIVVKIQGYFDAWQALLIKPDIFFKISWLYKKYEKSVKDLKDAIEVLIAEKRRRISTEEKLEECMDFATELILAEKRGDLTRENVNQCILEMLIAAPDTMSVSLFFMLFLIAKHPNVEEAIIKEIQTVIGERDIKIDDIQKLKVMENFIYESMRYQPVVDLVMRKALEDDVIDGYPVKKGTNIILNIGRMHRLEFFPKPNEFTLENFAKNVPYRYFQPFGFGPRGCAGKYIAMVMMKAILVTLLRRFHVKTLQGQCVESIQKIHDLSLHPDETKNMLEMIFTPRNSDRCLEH

As to `CC(=O)Nc1ccc(S(=O)(=O)Nc2cc(C)on2)cc1`, the Potency result in [1], in test [2], in [4], in [5], in test [6] and in test [7] was “inactive” throughout. The Potency result in [9], in test [11], in test [14] and in test [16] was “inactive” throughout. The compound was classed as inactive in test [3], in [8], in test [10], in test [12], in test [13] and in test [15]. Also, the call in test [17] was inactive.

With `CC1(C)CC(N)CC(C)(C)N1`, the Potency entry in [1], in test [2], in [4], in test [9], in test [11] and in test [14] was “inactive” throughout. Besides, in test [16], the Potency entry is “inactive”. The call in [8], in [10], in test [18], in [12], in test [13] and in test [17] was inactive.

For `CC12CCCC=C1C(=O)OC2=O` (stereo not given), the Potency entry in [1], in test [2], in [4], in test [9], in test [11] and in test [14] was “inactive” throughout. Besides, in [16], the Potency entry is “inactive”. Also, the result in test [8], in test [10], in test [18], in test [12], in test [19] and in [17] was inactive. Further, in test [20], the result was inactive.

For the compound `CCC(C)SSC(C)CC` (stereo not given), the Potency entry in test [1], in test [2], in [4], in test [5], in test [6] and in test [7] was “inactive” in each case. The Potency entry in test [9], in test [11] and in test [16] was “inactive” each time. For the same compound, the call in test [8], in [10], in test [18], in test [12], in [15] and in test [17] was inactive. Moreover, in [20], the outcome was inactive.

On to `CCCCCCC(=O)c1ccccc1`, for which the Potency entry in [1], in [2], in test [4], in test [9], in test [11] and in test [14] was “inactive” in each case. The call in test [8], in test [10], in test [18], in test [12], in test [19] and in test [13] was inactive. In addition, the compound was classed as inactive in test [15], in test [17] and in test [20].

Take `CC(C)(C)OC=O`: the Potency entry in test [1], in test [2], in [4], in [9], in [11] and in test [14] was “inactive” throughout. Moreover, the Potency entry in test [16] is “inactive”. The outcome in test [8], in test [10], in test [18], in [12], in test [19] and in test [13] was inactive. For the same compound, the outcome in [17] and in test [20] was inactive.

As to `CC(C)C(C)C`, the Potency result in test [1], in [2], in test [4], in [9], in [11] and in test [14] was “inactive” each time. Besides, the call in test [8], in test [10], in test [18], in test [12], in test [13] and in [17] was inactive.

`CC(C)OC(=O)C(C(=O)OC(C)C)=C1SC=CS1`: the Potency result in test [1], in test [2], in [4], in test [9], in [11] and in test [16] was “inactive” each time. Moreover, the call in test [8], in test [10], in test [18], in test [12], in test [19] and in test [13] was inactive. For the same compound, the result in test [20] was inactive.

As to `COC(=O)c1ccccc1Cl`, the Potency entry in test [1], in test [2], in test [4], in test [9], in [11] and in [14] was “inactive” each time. In addition, the call in test [8], in [10], in test [18], in test [12], in test [13] and in [15] was inactive. Besides, the call in test [17] and in test [20] was inactive.

As for `CCOCCOCCOC(C)=O`, the Potency entry in test [1], in test [2], in [4], in test [9], in test [11] and in [14] was “inactive” each time. In test [16], the Potency entry was “inactive”. Further, the call in test [8], in [10], in test [18], in test [12], in [13] and in [15] was inactive. The result in [17] and in test [20] was inactive.

For `COC(C)(C)CC(C)=O`, the Potency result in test [1], in [2], in test [4], in test [9], in test [11] and in test [14] was “inactive” in each case. The Potency entry in test [16] is “inactive”. Besides, the call in test [8], in test [10], in test [18], in test [12], in test [13] and in [17] was inactive. In addition, the result in [20] was inactive.

With `Nc1nc(Cl)cc(Cl)n1`, the Potency entry in test [1], in [2], in [5], in test [6], in [7] and in test [9] was “inactive” in each case. The compound was called inactive in test [3], in [8], in test [10], in test [18], in [12] and in test [13]. Also, the compound was called inactive in test [15] and in [20]. The Potency in test [16] is 55 µM (active).

For the compound `C=CC(=O)OCC[N+](C)(C)C`, the Potency result in test [1], in test [2], in test [5], in [6], in test [7] and in [9] was “inactive” throughout. The Potency entry in [11] is “inactive”. For the same compound, the compound was called inactive in test [3], in [8], in test [10], in test [18], in [12] and in test [19]. The compound was classed as inactive in [15], in test [17] and in test [20].

As to `CC(C)CC(=O)N[C@H](C(=O)N[C@H](C(=O)N[C@@H](CC(C)C)[C@@H](O)CC(=O)N[C@@H](C)C(=O)N[C@@H](CC(C)C)[C@@H](O)CC(=O)O)C(C)C)C(C)C` (Isovaleryl-VV[Sta]A[Sta]-OH), the Potency result in test [1], in test [2], in [4], in test [9], in [11] and in test [14] was “inactive” each time. Further, the Potency entry in test [16] was “inactive”. For the same compound, the compound was classed as inactive in test [8], in test [10], in test [18], in test [12], in [19] and in test [13]. In addition, the compound was called inactive in test [15] and in test [20].

For the compound `N#CC1(N)CCCCC1`, the Potency entry in test [1], in [2], in [4], in test [5], in test [6] and in [7] was “inactive” in each case. In addition, the Potency result in [9], in [11], in [14] and in test [16] was “inactive” each time. Moreover, the compound was classed as inactive in test [8], in [12], in [19], in [13], in test [17] and in [20].
